TrxR1 substrate = is turned over as a substrate by rat TrxR1; Potency, µM (series often up to 114 µM); purified TrxR1 substrate turnover, NADPH consumption readout; AID 588456; hit rate 0.01% among 390,000; further: nearly all actives have a fitted effect of over 50% in size
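Rat TrxR1, dispensed at 90 nM, was prereduced with 400 uM NADPH (final) for 5 min at ~22 deg C, then incubated with compound 15 min before 400 uM selenite. A first-read NADPH fluorescence drop versus no-compound background flagged substrates.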
Vif-A3F inh = inhibitors of Vif-A3F interaction. HeLa A3F-eYFP + Vif (tagged APOBEC3F with the HIV-1 protein that degrades it), YFP fluorescence increase. Potency, µM (highest dose often 46.1 µM). hit rate 0.2% among 390,000. AID 602313; further: nearly all actives have a fitted effect of over 65% in size
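Fluorescence increase (Ex 488/Em 500-530) after overnight compound treatment at 37 deg C flags inhibition of Vif-driven A3F-eYFP loss in stable HeLa A3F-eYFP/Vif cells seeded overnight beforehand.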
TrxR1 inh = blocks rat thioredoxin reductase 1; O89049; recombinant rTrxR1, NADPH fluorescence consumption, selenite substrate; hit rate 1% among 390,000; Potency, µM (titrated, usually from 114 µM), hits mostly inhibitors; further: nearly all actives have a fitted effect of over 65% in size
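Rat TrxR1 (90 nM in the dispensed reagent) was pre-reduced with 400 uM NADPH for 5 min at room temperature, then incubated with compound for 15 min. After 400 uM selenite was added, NADPH fluorescence (Ex 340/Em 450 nm) was followed for 8 min.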
Vif-A3G inh = inhibitors of Vif-APOBEC3G interaction. Q9HC16. HeLa A3G-eYFP + Vif (tagged APOBEC3G with the HIV-1 protein that degrades it), YFP fluorescence, overnight. Potency, µM (top dose mostly 46.1 µM), usual class: inhibitors. hit rate 0.076% among 410,000; further: nearly all actives have a fitted effect of over 60% in size
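HeLa cells stably expressing Vif and C-terminally eYFP-tagged A3G, seeded overnight at 37 deg C, then exposed to compound by pintool overnight at 37 deg C. Rise in yellow fluorescence (Ex 488/Em 500-530, Acumen) marks blocked Vif-driven A3G degradation.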
VDR inh = inhibitors of human vitamin D receptor; AID 504847; P11473; Potency, µM, hits mostly inhibitors; hit rate 0.93% among 400,000; VDR-SRC2-3 peptide fluorescence polarization, 2 h
Target sequence (P11473 whole entry, looked up): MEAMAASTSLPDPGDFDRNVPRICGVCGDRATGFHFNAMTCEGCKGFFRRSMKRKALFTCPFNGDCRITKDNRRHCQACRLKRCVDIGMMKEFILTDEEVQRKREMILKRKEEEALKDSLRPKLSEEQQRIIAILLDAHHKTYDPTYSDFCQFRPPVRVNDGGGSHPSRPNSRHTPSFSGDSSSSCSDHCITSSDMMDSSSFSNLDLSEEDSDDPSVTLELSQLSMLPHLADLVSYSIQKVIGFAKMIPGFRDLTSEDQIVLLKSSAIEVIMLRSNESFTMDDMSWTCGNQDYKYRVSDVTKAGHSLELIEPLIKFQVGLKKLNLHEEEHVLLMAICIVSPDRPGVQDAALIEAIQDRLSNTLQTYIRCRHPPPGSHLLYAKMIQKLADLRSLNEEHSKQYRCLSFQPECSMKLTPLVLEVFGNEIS
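Two reagent solutions held at 4 deg C in the dark were dispensed, compounds pinned at 23 nl, and the mixture incubated 2 h at room temperature. Read-out: fluorescence polarization of VDR–SRC2-3 peptide binding.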
Large screens that a line does not name were inactive. Compounds with a hit are over-represented: about 1.8% of the library has one in this group of screens. The call rests on the fitted dose curve; in most records, active means well fitted curve in the direction sought with a large enough effect; inconclusive means small, poorly fitted or top-dose-only effect, or another doubt; inactive means no such curve, though single readings can be large; an effect the other way counts as inactive or inconclusive.

c1ccc(-c2csc3nnc(SCc4ccc5c(c4)OCO5)n23)cc1	VDR inh 79.4µM
Cc1cccc(CNc2nc(-c3ccc4c(c3)OCO4)nc3ccccc23)c1	none (no result: TrxR1 substrate, Vif-A3F inh, TrxR1 inh, Vif-A3G inh)
C[C@@H]1C[C@H]2[C@@H]3CCC4=CC(=O)C=C[C@]4(C)[C@@]3(F)C(O)C[C@]2(C)[C@@]1(O)C(=O)CO (some centres undefined)	none (no result: Vif-A3F inh)
CCC[n+]1c(/C=C/c2c(OC)cc(OC)cc2OC)ccc2ccccc21	Vif-A3G inh inconclusive (no result: Vif-A3F inh, VDR inh)
CCC(C)n1c(NC(=O)c2ccccc2)c(C#N)c2nc3ccccc3nc21 (centres undefined)	Vif-A3F inh 32µM, Vif-A3G inh inconclusive, VDR inh inconclusive
Cc1ccc(-n2ncc(C(=O)N3CCN(C(=O)c4ccco4)CC3)c2C2CCN(C(=O)OC(C)(C)C)CC2)cc1	none
CNc1ccc(C=O)cc1Cl	none (no result: Vif-A3F inh, VDR inh)
Cc1ccc(C(=O)N/C(=C/c2ccco2)C(=O)NCC2CCCO2)cc1 (centres undefined)	TrxR1 inh inconclusive
O=C(/C=C/c1ccco1)NCC1CCCO1 (centres undefined)	TrxR1 inh 28.2µM
CCCCCCCCCCCCCCCCCCCCCCCCCCCCCC	none (no result: TrxR1 substrate, Vif-A3F inh, TrxR1 inh, Vif-A3G inh)
CCCn1c(C)cc(/C=C(\C#N)C(=O)OCC(=O)Nc2ccc(OC)c(Cl)c2)c1C	TrxR1 inh 79.4µM
COC(=O)c1ccc(Nc2c([N+](=O)[O-])ccc3nonc23)cc1	Vif-A3F inh 25µM, Vif-A3G inh inconclusive
O=C(Nc1cccc2nsnc12)c1ccc(-c2cccc(Cl)c2)o1	TrxR1 inh 35µM, Vif-A3G inh inconclusive, VDR inh inconclusive (no result: Vif-A3F inh)
CC1CCCC2(C1)NC(=S)c1c(sc3c1CCCC3)N2 (centres undefined)	VDR inh 40µM
Cc1ccccc1CN1[C@H](C)[C@H](c2ccccc2)OCCS1(=O)=O	none (no result: Vif-A3F inh, VDR inh)
C=CCOC(=O)NC(c1ccc(F)c(F)c1)C(C(=O)CCl)C(=O)OC (centres undefined)	VDR inh 44.7µM (no result: TrxR1 substrate, Vif-A3F inh, TrxR1 inh, Vif-A3G inh)
Nc1c(C(=O)Nc2nc3ccccc3s2)sc2nc(-c3cccs3)ccc12	Vif-A3F inh 7.9µM, Vif-A3G inh 11µM
N=C1/C(=C\c2coc3ccccc3c2=O)C(=O)N=C2SC(c3ccncc3)=NN12	Vif-A3F inh 25.1µM, TrxR1 inh inconclusive, Vif-A3G inh inconclusive, VDR inh 28.2µM
Cn1nc(C(F)(F)F)c(/C=N/OC(=O)c2ccccc2)c1Sc1ccc(Cl)cc1	VDR inh 89.1µM
O=C(O)c1ccc(NS(=O)(=O)c2ccc3nnn(O)c3c2)cc1	none
CN(C)c1ccc(/C=C/c2nc3ccccc3c(=O)[nH]2)cc1	Vif-A3F inh 10µM
CSc1nsc(/C=C/Nc2ccc(C)c(C)c2)c1C#N	Vif-A3F inh inconclusive
CCc1cc(=O)n2c([nH]c3ccccc32)c1C#N	none
CCN1C(C(=O)c2ccccc2)=C(OC(=O)COc2ccc(OC)cc2)c2ccccc2S1(=O)=O	TrxR1 inh 12.6µM
NS(=O)(=O)c1ccc(CNC(=O)/C=C/c2ccco2)cc1	TrxR1 inh 17.8µM
O=[N+]([O-])c1cc(Cl)cc(/C=N/NC(=S)Nc2ccc(S(=O)(=O)N3CCOCC3)cc2)c1O	TrxR1 inh 79.4µM
C=C1C[C@@]23C[C@]1(O)CC[C@@H]2[C@]12C=C[C@@H](O)[C@](C)(C(=O)O1)[C@H]2[C@H]3C(=O)O	none (no result: TrxR1 substrate, Vif-A3F inh, TrxR1 inh, Vif-A3G inh)
COC(=O)c1ccccc1NC(=O)c1noc2c1CSc1ccccc1-2	TrxR1 inh 14µM
COc1ccc(-c2nc3cccc(C)n3c2Nc2ccc(C)cc2)cc1	none (no result: Vif-A3F inh, Vif-A3G inh)
CN(C)c1ccc(/C=C/c2cnnc3ccccc23)cc1	Vif-A3G inh 8.91µM (no result: Vif-A3F inh, VDR inh)
N#Cc1c(NC(=O)c2ccc(Br)o2)n(-c2ccccc2)c2nc3ccccc3nc12	Vif-A3F inh inconclusive, TrxR1 inh inconclusive, Vif-A3G inh inconclusive, VDR inh 8.9µM
COc1ccccc1NC(=O)c1sc2nc(-c3ccco3)ccc2c1N	none
COc1ccc(CNC(=O)C(CCSC)NS(=O)(=O)c2ccc3c(c2)oc(=O)n3C)cc1 (centres undefined)	none
O=S(=O)(c1ccc2ccccc2c1)N1CCN(c2nc(-c3ccccc3)nc3ccccc23)CC1	none (no result: Vif-A3F inh)
COc1cccc(-c2nc(SCC(=O)NCC3CCCO3)c(-c3ccc(Cl)cc3)[nH]2)c1 (centres undefined)	none
CC(C)CSC1=NSC2=NC(=O)/C(=C\c3coc4ccccc4c3=O)C(=N)N12	Vif-A3F inh 22.4µM, TrxR1 inh inconclusive, Vif-A3G inh inconclusive, VDR inh 79.4µM
Clc1cccc(Cl)c1CNc1ccc(N2CCCC2)cc1	TrxR1 inh 3.55µM, VDR inh inconclusive
COc1ccc(NC(=O)COC(=O)/C=C/C(=O)OCC(=O)Nc2ccc(OC)c(Cl)c2)cc1Cl	none
CCSc1ncc(Cl)c(C(=O)Nc2ccc(S(=O)(=O)N(C)c3ccccc3)cc2)n1	none
Cn1nc(-c2ccncc2)nc2c(=O)n(C)c(=O)nc1-2	TrxR1 substrate 20µM, TrxR1 inh 20µM (no result: Vif-A3F inh)
C=CCSc1nc2sc3c(c2c(=O)n1CC)CCC3	Vif-A3F inh 22.4µM
CC(=O)N[C@@H]1C(O[C@H]2O[C@H](C(=O)O)C(O)[C@H](O)[C@H]2O)[C@H](O)[C@@H](CO)O[C@H]1O[C@@H]1C(C(=O)O)O[C@@H](O[C@H]2[C@H](O)[C@@H](CO)OC(O)[C@@H]2NC(C)=O)[C@H](O)[C@H]1O (some centres undefined)	none (no result: TrxR1 substrate, Vif-A3F inh, TrxR1 inh, Vif-A3G inh)
c1ccc(CNc2ncnc3c2ncn3Cc2ccccc2)cc1	none (no result: Vif-A3F inh)
C1=Cc2ccccc2/C1=C/c1ccc2c(c1)OCO2	none (no result: Vif-A3F inh, VDR inh)
CC(C)CNC(=O)c1ccc(C2SCC(=O)N2Cc2ccccc2)cc1 (centres undefined)	VDR inh 79µM
CCOC(=O)c1c(-c2ccc(C)cc2)csc1NC(=O)c1cc(=O)c2cc(C)c(C)cc2o1	none
O=C1COc2ccc(C(=O)COC(=O)/C=C/c3ccco3)cc2N1	TrxR1 inh 50.1µM
C=CCn1c(SCC(=O)N(C)C)nc2sc3c(c2c1=O)CCC3	none
CCc1ccc(C(=O)NC(=S)Nc2ccc(N3CCOCC3)cc2)cc1	Vif-A3F inh 10µM, TrxR1 inh inconclusive
CCCn1nc(C(=O)Oc2ccc3c(C)cc(=O)oc3c2)c2ccccc2c1=O	TrxR1 inh 50.1µM
CCOC(=O)CCCCC(=O)c1[nH]c(=O)[nH]c1CSCCO	none
N[C@H](CO)Cc1cnc[nH]1	none (no result: TrxR1 substrate, Vif-A3F inh, TrxR1 inh, Vif-A3G inh)
COc1ccc(/C=N/NC(=O)c2cccnc2)cc1CSc1ccccn1	Vif-A3G inh 7.08µM
CCOC(=O)c1cnc2cc(C(F)(F)F)ccc2c1Nc1ccc(F)cc1F	none
Cc1ccc2nc(-c3ccc(C)o3)c(Nc3ccc(Cl)cc3)n2c1	TrxR1 inh inconclusive, VDR inh inconclusive (no result: Vif-A3F inh, Vif-A3G inh)
O=C(CCN1CCN(c2ccccc2)CC1)c1ccc(Cl)cc1	TrxR1 inh 1.6µM, VDR inh 79µM
Cn1c(=O)c([N+](=O)[O-])c(Cl)c2ccccc21	TrxR1 inh 2.2µM, Vif-A3G inh inconclusive, VDR inh 18µM
CC(=O)OCC1OC(n2ccc3ccccc32)C(OC(C)=O)C(OC(C)=O)C1OC(C)=O (centres undefined)	none
Cn1nc(C(F)(F)F)c(/C=N/OC(=O)c2ccccc2)c1Cl	none
COc1cc(CNc2ccc(N3CCCCC3)cc2)ccc1OCC(=O)NC(C)(C)C	none

Source: PubChem
